Source: PubChem (several laboratories)
TWEAK-Fn14 inh: TWEAK-Fn14 signaling inhibition | TWEAK-stimulated Fn14 reporter cells, luciferase luminescence, 8 h | inhibition, % at 10 µM | 2% of 360,000 active | AID 1159606; in the data active means inhibition above about 50%
LMP1 NFkB inh: inhibitors of Epstein-Barr LMP1-induced NF-kappaB reporter. LMP1-induced NF-kappaB luciferase reporter cells, luminescence. inhibition, % at 12.5 µM. 0.69% of 350,000 active. AID 504558; in the data active means inhibition above about 41%; inconclusive means no clear call, values can overlap the other calls;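 further: 0% = neutral control wells and 100% = reference inhibitor control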
PAX8 reporter: inhibitors of PAX8 transcriptional activity in RMG-I cells; inhibition, % at 12.6 µM; 1.2% of 360,000 active; AID 652154; RMG-I TPO-luciferase reporter, SteadyGlo, 24 h;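 active means mean replicate inhibition at least 60% with every replicate also reaching 60%; inconclusive means only one of the two criteria is met; inactive means mean below 60% and not all replicates reaching 60%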;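 further: luciferase light reporting Pax8 driven TPO promoter activity; plate controls were median of neutral control wells for no effect and mitoxantrone controls for full effect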
TROY signal inh: TROY signaling inhibition; inhibition, % at 10 µM; Q293 LMP1-TROYcd NF-kB luciferase reporter, 4 h; 0.98% of 360,000 active;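 active means compounds whose plate-normalised and pattern-corrected inhibition of the luciferase reporter signal at the single screening dose is 50% or more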
EWS-Fli inh: inhibitors of EWS/Fli oncoprotein transcriptional activity; A673 NR0B1-luciferase reporter, viability-normalised; inhibition, % at 12.6 µM; 0.67% of 350,000 active;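 active means mean inhibition of at least 50% after viability correction, with every replicate also passing that limit; inconclusive means mean reaches 50% but only one of two replicates passes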;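 further: firefly luciferase signal divided by Alamar Blue viability fluorescence both relative to DMSO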
LGR2 inh: Drosophila LGR2 receptor signaling inhibition. HEK293 LGR2, CRE-luciferase, bursicon-stimulated, 4 h. AID 720647. inhibition, % at 9.99 µM. 0.35% of 380,000 active;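 active means drop in luminescence signal, shown as inhibition above about 50% in the replicate tests, limit read from the data, passing the limit was not always enough; inconclusive means probably only some replicates passing the limit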;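 further: agonist challenge used bursicon conditioned medium at about half maximal strength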
Numbers without * were called inactive; ? = inconclusive; / = not tested or not shown. Shown are actives, neighbours in structure and some others; about 3.1% of the full set was active somewhere.

SMILES	TWEAK-Fn14 inh	LMP1 NFkB inh	PAX8 reporter	TROY signal inh	EWS-Fli inh	LGR2 inh
Nc1c(C(=O)NCc2ccccc2)c2nc3ccccc3nc2n1CCCN1CCOCC1	5	-61	31	-6	10	1
COc1ccc2c3c(n(C)c2c1)[C@H](CO)NCC31CN(C(=O)c2ccc(F)cc2)C1	/	/	/	/	5	-5
c1ccc2c(-c3cccc4nccn34)cncc2c1	52*	/	-4	31	0	5
COc1ccc(C(=O)C(CCCCC(CN(C)C)C(=O)c2ccc(OC)cc2)CN(C)C)cc1 (stereo not drawn)	-30	-30	/	21	/	/
COc1ccc(S(=O)(=O)N(Cc2ccccc2)c2ccccc2C(=O)N2CCOCC2)cc1	94*	-17	17	5	18	1
CCn1c(C)cc(/C=C2/NC(=O)N(c3ccccc3)C2=O)c1C	74*	5	-89	74*	-78	1
COc1ccc2c3c([nH]c2c1)[C@@H](CO)N(C(=O)C1CCCC1)CC31CCN(Cc2nccs2)CC1	/	/	-20	/	11	7
NS(=O)(=O)c1ccc(CCNc2nn3c(-c4ccc(F)c(Cl)c4)cnc3s2)cc1	56*	/	/	42	18	23
CCOc1c(Cl)cc(CNc2ccc(N3CCCC3)cc2)cc1OC	56*	0	26	-5	3	-6
COc1ccc(/C=N\NC(=O)c2ccccc2OC)cc1COc1c(F)c(F)c(F)c(F)c1F	-19	3	64*	-20	12	-19
CC(=O)Nc1nc2c(ccc3ccccc32)s1	-21	-16	-5	-21	-63	-7
COC(=O)C[C@@H]1C=C[C@@H](NC(=O)Nc2ccc(C(F)(F)F)cc2)[C@@H](CO)O1	/	/	-1	/	-11	11
COC(=O)c1nn(-c2nc(-c3cccc(OC)c3)cc(C(F)(F)F)n2)cc1[N+](=O)[O-]	-23	-8	-9	58*	1	14
Cc1cc(Cl)c(S(=O)(=O)N2CCSCC2)cc1OCC(=O)NC1CCCCC1	61*	24	/	41	/	/
NC1=C(Cl)C(=O)c2ccc(S(N)(=O)=O)cc2C1=O	108*	88*	121*	86*	65*	105*
C[C@@H]1CN([C@@H](C)CO)C(=O)c2cc(NC(=O)Nc3ccc(C(F)(F)F)cc3)ccc2O[C@@H](C)CCCCO[C@@H]1CN(C)C(=O)NC1CCCCC1	/	/	39	/	-2	25
O=C1c2ccccc2C(=O)N1CSc1nnc(Nc2ccccc2F)s1	-41	-20	78*	-47	-8	-38
COc1ccc(/C(N)=N/OC(=O)c2ccco2)cc1	64*	19	-4	56*	31	69*
O=C(CCN1C(=O)C2C3C=CC(C3)C2C1=O)N1CCN(c2ccccc2Cl)CC1 (stereo not drawn)	-18	85*	/	-1	/	/
Cn1nnnc1Sc1ncnc2scc(-c3ccccc3C(F)(F)F)c12	28	4	49	9	5	?
CCc1cc2c(=O)nc3n(c2s1)Cc1ccccc1/C3=C(/O)c1ccc(F)cc1	100*	-9	/	-1	/	-24
Cc1cc(C)c2cc3c(N)c(C(=O)Nc4c(C)[nH]c(=O)[nH]c4=O)sc3nc2c1	66*	12	15	16	/	13
NC(N)=N/N=C/c1ccc(OCc2ccccc2Cl)cc1	-14	-5	/	7	58*	1
N=c1c(C(=O)NCCc2ccccc2)cc2c(=O)n3ccccc3nc2n1Cc1ccco1	75*	-11	-4	29	19	13
CC=Cc1ccc2n(c1=O)C[C@H]1[C@H](CO)[C@@H](C(=O)NCCc3ccncc3)N(CCC(F)(F)F)[C@@H]21 (mixture of isomers)	/	/	-3	/	2	-10
SMILES	TWEAK-Fn14 inh	LMP1 NFkB inh	PAX8 reporter	TROY signal inh	EWS-Fli inh	LGR2 inh
Cc1noc(C)c1NC(=O)N(C)C[C@@H]1OCCCC[C@H](C)Oc2ccc(NC(=O)NC(C)C)cc2C(=O)N([C@@H](C)CO)C[C@@H]1C	/	/	1	/	-13	-18
COc1cc(-c2cc3nc(NCc4cccs4)ccn3n2)cc(OC)c1OC	41	/	-22	20	24	18
COc1cc(/C=N/NC(N)=S)ccc1OC(=O)c1ccc(C)cc1	8	-7	81*	9	/	/
COc1ccc(CN(C)C[C@@H]2OCCCC[C@H](C)Oc3ccc(NS(=O)(=O)c4ccc(Cl)cc4)cc3C(=O)N([C@@H](C)CO)C[C@H]2C)cc1	/	/	30	/	8	15
COc1ccc(S(=O)(=O)Nc2ccc3c(c2)C(=O)N([C@@H](C)CO)C[C@@H](C)[C@H](CN(C)C(=O)c2ccncc2)OCCCC[C@@H](C)O3)cc1	/	/	19	/	-4	2
O=C(Cc1ccccn1)N1CC2(C1)[C@@H](c1ccccc1)[C@H](CO)N2C(=O)c1ccncc1	/	/	-5	/	8	11
Cc1cccc(NC2=C(NC(=O)c3ccccc3)C(=O)c3ccccc3C2=O)c1	2	-16	25	-12	/	19
Cc1ccc2c(C)nc(Nc3nc(CSc4nc5ccccc5[nH]4)cc(=O)[nH]3)nc2c1	96*	-2	/	68*	-4	32
C[C@H]1CN([C@@H](C)CO)C(=O)c2cc(-c3ccncc3)cnc2O[C@@H]1CN(C)C(=O)C1CCC1	/	/	/	/	1	-7
COc1ccccc1C#Cc1ccc([C@H]2[C@@H](C#N)N(C(=O)C3CCCC3)[C@H]2CO)cc1	/	/	/	/	7	12
O=C(CN1C(=O)NC(Cc2ccccc2)C1=O)Nc1ccccc1 (stereo not drawn)	97*	-11	/	/	/	/
C[C@@H]1CN([C@@H](C)CO)C(=O)c2cc(NS(=O)(=O)c3ccccc3)ccc2O[C@@H]1CN(C)C(=O)Nc1ccccc1	/	/	-5	/	0	11
O=C(C[C@H]1C[C@@H]2c3cc(NS(=O)(=O)c4ccc(F)cc4)ccc3O[C@@H]2[C@@H](CO)O1)NCc1ccc(Oc2ccccc2)cc1	/	/	101*	/	49	?
Cc1cc(C)nc(N(C#N)CC(=O)c2ccccc2)n1	9	2	/	-7	/	1
CC(=O)c1sc(Nc2nc3ccc(F)cc3s2)nc1C	-86	-25	/	-28	/	/
O=C(Nc1cccc(O)c1)c1cc(-c2cccs2)on1	69*	4	-217	7	5	26
C[C@@H]1CN([C@@H](C)CO)C(=O)c2cc(-c3ccc(C(=O)N(C)C)cc3)cnc2O[C@@H]1CN(C)C(=O)c1ccncc1	/	/	-18	/	1	-4
CCN(CC)S(=O)(=O)c1cc(NC(=O)C(=O)c2c(-c3ccccc3)cc3ccccn23)ccc1C	62*	5	/	13	/	/
